From PubChem BioAssay (NCATS) come the findings set out here.

The nature of assay [1]: Cell Viability - LYMP2-004 (AID 966). Also: nearly all actives have a fitted effect of over 65% in size. Conditions: LYMP2-004 lymphoblastoid cell viability, qHTS; series mostly up to 92.2 µM. The method in brief: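 Cells seeded 2500/well, rested 5 hr at 37 C, dosed across a concentration series, incubated 24 hr at 37 C, then CellTiter-Glo added for 30 min at room temperature and luminescence read. Hill fitting gave AC50.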
On the technique in general: qHTS replaces the single test concentration by a dilution series.

Assay [2] can be described thus: Cell Viability - LYMP2-005 (AID 967). Particulars: LYMP2-005 lymphoblastoid cell viability; series mostly up to 92.2 µM. Summed up: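 Luciferase-based ATP quantitation served as the viability measure in human lymphoblastoid LYMP2-005 cells exposed to test compounds for 24 h at 37 C in complete culture medium. Potency (AC50) was obtained by fitting concentration-response curves with the Hill equation.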

The nature of assay [3]: Cell Viability - LYMP2-009 (AID 968). Also: nearly all actives have a fitted effect of over 55% in size. Conditions: LYMP2-009 lymphoblastoid cell viability; series mostly up to 92.2 µM.
A short description of assay [4]: Cell Viability - LYMP2-011 (AID 969). Also: nearly all actives have a fitted effect of over 60% in size. Particulars: LYMP2-011 lymphoblastoid cells viability; series mostly up to 92.2 µM. Summed up: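 2500 cells/well, 5 hr 37 C; compound added, 24 hr 37 C; CellTiter-Glo 30 min RT; luminescence. qHTS concentration-response, Hill-equation AC50. Tetraoctylammonium bromide positive control.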
Assay [5] is described as follows: Cell Viability - LYMP2-013 (AID 970). Also: nearly all actives have a fitted effect of over 55% in size. Conditions: LYMP2-013 lymphoblastoid cells viability; series mostly up to 92.2 µM. The method in brief:
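qHTS; 2500 lymphoblastoid cells/well; 5 hr 37 C settle; cpd 24 hr 37 C; CellTiter-Glo, 30 min RT; luminescence. AC50 = Hill fit.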

The nature of assay [6]: Cell Viability - LYMP2-017 (AID 972). Also: nearly all actives have a fitted effect of over 55% in size. Conditions: LYMP2-017 lymphoblastoid cell viability; series mostly up to 92.2 µM. Summed up: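 2500 cells/well, 5 h 37 C; cpd 24 h 37 C in complete medium; CellTiter-Glo, 30 min RT; luminescence (ATP). AC50 via Hill fit, qHTS.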
A short description of assay [7]: Cell Viability - LYMP2-019 (AID 973). Also: nearly all actives have a fitted effect of over 55% in size. Conditions: LYMP2-019 lymphoblastoid cell line viability; series mostly up to 92.2 µM. Summed up:
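Luminescent ATP read-out (CellTiter-Glo, 30 min room temperature) served as the viability measure after 24 hr treatment of lymphoblastoid cells at 37 C. Concentration-response data were fitted to the Hill equation for AC50.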

The nature of assay [8]: Cell Viability - LYMP2-021 (AID 974). Conditions: LYMP2-021 lymphoblastoid cells viability; series mostly up to 92.2 µM. Summed up: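 Plate 2500 lymphoblastoid cells per well and incubate 5 hr at 37 C. Add compounds over a concentration range and incubate 24 hr at 37 C. Add CellTiter-Glo, wait 30 min at room temperature, read luminescence.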
Assay [9] in a line: Cell Viability - LYMP2-025 (AID 976). Particulars: LYMP2-025 lymphoblastoid cell viability; series mostly up to 92.2 µM. Summed up: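 Seed 2500 LYMP2-025 cells/well; 5 hr at 37 C; add compound; 24 hr at 37 C; add CellTiter-Glo; 30 min RT; read luminescence. AC50 from Hill-modelled concentration-response.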
Assay [10] is described as follows: Cell Viability - LYMP2-002 (AID 977). Conditions: LYMP2-002 lymphoblastoid cell viability, qHTS; series mostly up to 92.2 µM. Summed up: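 Luminescent ATP readout (CellTiter-Glo, 30 min room temperature) after 24 h compound exposure at 37 C of a human lymphoblastoid line, 2500 cells/well. AC50 values derived by standard Hill fitting of qHTS concentration-response data.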

Several values for one entry are separate records, joined by “and”; a condition that tells them apart may be missing. Identical values can stand only once. Inconclusive results are not listed. Activity calls are given as the source filed them. Calls follow the shape of the dose curve; as a rule, active = well fitted curve in the direction sought with a large enough effect; inconclusive = small, poorly fitted or top-dose-only effect, or another doubt; inactive = no such curve, though single readings can be large; an effect the other way counts as inactive or inconclusive.
Potency is read from the fitted curve at half-maximal effect.

As for `CCCC(C)(COC(N)=O)COC(=O)NC(C)C` (centres undefined), the Potency entry in [1], in assay [2], in assay [3], in [4], in assay [5] and in assay [6] was “inactive” throughout. In addition, the Potency entry in assay [7], in [8], in assay [9] and in [10] was “inactive” in each case.

As to `OCCOc1ccccc1`, the Potency result in assay [1], in [3], in [4], in assay [5], in [6] and in [7] was “inactive” in each case. Moreover, the Potency entry in assay [8], in assay [9] and in [10] was “inactive” throughout.

For `CNCC(O)c1ccc(O)cc1` (centres undefined), the Potency entry in assay [1], in [2], in [3], in assay [4], in assay [5] and in [6] was “inactive” in each case. For the same compound, the Potency result in assay [7], in assay [8], in assay [9] and in assay [10] was “inactive” each time.

As for `Clc1ccc(COC(Cn2ccnc2)c2ccc(Cl)cc2Cl)cc1` (centres undefined), in assay [4], the Potency is 79.4 µM (active).

Turning to `C[C@]12C/C(=C/O)C(=O)C[C@@H]1CC[C@@H]1[C@@H]2CC[C@@]2(C)[C@H]1CC[C@]2(C)O`, the Potency entry in [2] and in assay [9] was “inactive” throughout. Also, the Potency in assay [8] is 63.1 µM (active).

As to `Oc1cccc2cccnc12`, the Potency in [1] is 15.8 µM (active) and 12.6 µM (active); in assay [3], 10 µM (active); in assay [5], 15.8 µM (active); in assay [6] it was 12.6 µM (active) and 10 µM (active); in [7], 10 µM (active); in assay [10], 25.1 µM (active) and 15.8 µM (active).

Turning to `CCOP(=S)(OCC)Oc1cc(C)nc(C(C)C)n1`, the Potency entry in [1], in assay [2], in [3], in assay [4], in assay [5] and in assay [6] was “inactive” in each case. Moreover, the Potency entry in assay [7], in [8], in assay [9] and in assay [10] was “inactive” in each case.

On to `CC(COc1ccccc1)N(CCCl)Cc1ccccc1` (centres undefined), for which the Potency is 39.8 µM (active) in assay [3]; 50.1 µM (active) in [4]; 39.8 µM (active) in [5]; 39.8 µM (active) in assay [6]; 50.1 µM (active) in assay [8]; 50.1 µM (active) in assay [10].

With `CC(=O)Oc1ccccc1C(=O)Nc1ncc([N+](=O)[O-])s1`, the Potency in assay [2] was 31.6 µM (active); in assay [4], 50.1 µM (active); in assay [5], 39.8 µM (active); in assay [7] it was 31.6 µM (active); in assay [8], 39.8 µM (active); in assay [9], 31.6 µM (active). Besides, the Potency in assay [10] was 31.6 µM (active).

For the compound `N[C@@H](Cc1ccc(N(CCCl)CCCl)cc1)C(=O)O`, the Potency in [3], in assay [4], in assay [5], in [6], in assay [7] and in assay [8] was 39.8 µM (active) throughout. Besides, in [10], the Potency is 39.8 µM (active).

Turning to `Oc1ccccc1-c1ccccc1`, the Potency entry in assay [1], in [2], in [3], in assay [4], in [5] and in assay [6] was “inactive” each time. For the same compound, the Potency result in assay [7], in assay [8], in assay [9] and in [10] was “inactive” each time.

With `c1ccc2c(c1)Nc1ccccc1S2`, the Potency entry in assay [1], in [2], in assay [3], in assay [4], in [5] and in [6] was “inactive” each time. The Potency entry in assay [7], in [8], in assay [9] and in assay [10] was “inactive” in each case.

Take `Oc1ccc(Cl)cc1Cc1ccccc1`: the Potency result in assay [1], in [2], in assay [3], in [4], in [5] and in [6] was “inactive” in each case. In addition, the Potency result in [7], in assay [8], in assay [9] and in [10] was “inactive” in each case.

As to `NCC(O)c1ccc(O)cc1` (centres undefined), the Potency result in [1], in assay [2], in assay [3], in [4], in [5] and in assay [6] was “inactive” in each case. Also, the Potency result in assay [7], in [8], in [9] and in [10] was “inactive” in each case.
